Compound activity from PubChem BioAssay.
GPR151 ag = activates the human receptor GPR151; PathHunter beta-arrestin GPR151 cells, luminescence; activation, % at 11.2 µM; actives 1% (n = 650,000); AID 1508602; in the data active means activation above about 4.9%;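 further: 0% = median of compound wells and 100% = cells with positive control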
FBW7 activator = activators of human E3 ligase FBW7; AID 1259310; normalized activity (activation), % at 26.1 µM; actives 0.13% (n = 650,000); AlphaScreen FBW7–phospho-cyclin E peptide binding, activator screen; in the data active means normalized activity above about 1.9%;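 further: purified mutant Fbw7 with reduced substrate affinity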
TEAD-YAP block = TEAD-YAP interaction inhibition; AID 1259422; HEK-TIYL cells, TEAD-Gal4/YAP UAS-luciferase luminescence; inhibition, % at 9.12 µM; actives 1.4% (n = 640,000); in the data active means inhibition above about 32%;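 further: 0% = median of test compound wells and 100% = reference inhibitor wells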
MITF primary = blocks human microphthalmia-associated transcription factor | AlphaScreen MITF homodimerization, bead proximity signal | actives 0.91% (n = 650,000) | inhibition, % at 2.6 µM | O75030; in the data active means inhibition above about 50%;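 further: 0% = vehicle wells with protein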
Target sequence (O75030 whole entry, looked up): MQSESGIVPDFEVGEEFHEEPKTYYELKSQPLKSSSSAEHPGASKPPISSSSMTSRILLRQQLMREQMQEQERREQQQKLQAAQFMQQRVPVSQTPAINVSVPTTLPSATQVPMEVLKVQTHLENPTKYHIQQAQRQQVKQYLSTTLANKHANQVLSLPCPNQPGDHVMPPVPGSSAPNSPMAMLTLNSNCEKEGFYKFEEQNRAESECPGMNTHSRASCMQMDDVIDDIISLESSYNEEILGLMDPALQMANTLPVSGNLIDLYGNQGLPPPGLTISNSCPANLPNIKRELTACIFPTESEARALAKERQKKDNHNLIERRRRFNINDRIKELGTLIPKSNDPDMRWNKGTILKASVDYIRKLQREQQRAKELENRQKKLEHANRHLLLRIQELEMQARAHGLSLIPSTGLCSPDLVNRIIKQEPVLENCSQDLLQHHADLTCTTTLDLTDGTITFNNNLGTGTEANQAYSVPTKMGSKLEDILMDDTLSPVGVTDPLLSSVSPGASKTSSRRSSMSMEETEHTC
* marks the source's active call; other numbers are inactive results; . = not tested or not shown. In the library only some 3.5% were active in any assay of this set; here they are far more common.

SMILES	GPR151 ag	FBW7 activator	TEAD-YAP block	MITF primary
Cc1ccc(Nc2nc(-c3ccc(O)cc3)cs2)nc1	1.0	-0.1	33.4*	-15.7
Cc1nc(C)n(-c2ccc(Nc3ncc(F)c(-c4cc(F)cc(N5CCN(C)CC5)c4)n3)cc2)n1	-1.5	-0.2	63.6*	-2.6
O=C(c1cc2n(n1)C(C(F)(F)F)CC(c1ccc3c(c1)OCO3)N2)N1CCN(c2cccc(Cl)c2)CC1 (stereo unspecified)	0.2	3.7*	-5.8	19.2
CCOc1ccc(-c2nc(CSCC(=O)NCCN3CCCC3)c(C)o2)cc1	0.8	-0.2	33.6*	-4.1
O=C(NCc1cccc(C(F)(F)F)c1)c1cncc(Nc2ccccn2)c1	-0.8	0.2	-3.2	15.2
COc1ccc(C(=O)/C=C/Nc2cccc(C)c2)cc1	-3.8	0.0	-12.4	-6.4
CC(=O)c1c(-c2ccccc2)[nH]c2ccccc12	4.3	0.0	46.4*	5.4
CCOc1ccc(/C=C2\C(=O)ON=C2c2ccccc2)cc1	-0.1	0.1	-4.9	5.7
CC1=C(C(=O)NC2CCCc3c2cnn3-c2ccc(F)cc2F)OCCO1 (stereo unspecified)	0.1	0.2	29.5	8.3
CCOC(=O)Nc1ccc(NC(=O)c2c(OC)cccc2OC)cc1	-0.3	1.0	-6.0	19.9
COC(=O)c1ccccc1NC(=O)Nc1cc(C(=O)OC(C)C)cc(C(=O)OC(C)C)c1	2.4	-0.1	2.2	2.8
O=C(NCCO)C(=O)NCC1OCCCN1S(=O)(=O)c1ccc(Cl)cc1 (stereo unspecified)	0.9	-0.2	-1.7	-0.8
CCC(Sc1nc2cc(OC)c(OC)cc2c2nc(C)nn12)C(=O)NCc1ccco1 (stereo unspecified)	-0.1	-0.1	-3.8	1.6
COc1cc(NC(=S)NCC(C)C)cc(OC)c1	0.5	-0.1	-6.4	-7.8
CCOc1cccc2c1OC1(C)CC2NC(=O)N1c1cccc(F)c1 (stereo unspecified)	2.6	4.4*	10.9	-5.0
COc1ccc(-c2nc(NCCc3ccc(O)cc3)c3ncn(-c4ccccc4)c3n2)cc1	2.3	0.1	23.9	17.4
O=C1CC(C(=O)Nc2ccc(-c3cn[nH]c3)cc2)Cc2ccccc21 (stereo unspecified)	0.1	0.0	34.5*	-7.9
Brc1ccc(-n2cc(-c3ccccc3)c3c(N4CCN(c5ccccc5)CC4)ncnc32)cc1	-0.4	-0.1	2.9	6.8
COCCNc1ccnc2c(-c3ccc(CCC(=O)O)cc3)cnn12	-3.0	-0.5	50.5*	14.6
O=C(NCC1(c2ccccc2)CCOCC1)c1cc2ccccc2o1	0.7	0.0	-3.2	10.7
CC(C)(C)c1ccc(-c2nc(-c3c(F)cccc3F)no2)cc1	1.3	0.1	68.5*	-7.6
COc1ccc(C(=O)C[n+]2cc(-c3ccc(OC)cc3)n3c2CCCCC3)cc1	0.3	-0.1	38.0*	-3.1
Fc1cc(-c2nc(Nc3ccc(-n4ccnc4)cc3)ncc2F)cc(N2CCOCC2)c1	-0.7	-0.1	57.4*	-4.3
CN(C)c1ccc(/C=C/c2cc[n+](C)c3ccccc23)cc1	-2.4	-0.5	91.7*	49.7
CS(=O)(=O)N(CC(=O)N1CCN(c2ccccc2)CC1)c1ccc(Cl)c(Cl)c1	-1.2	0.1	12.3	8.0
SMILES	GPR151 ag	FBW7 activator	TEAD-YAP block	MITF primary
COc1cc(NS(=O)(=O)c2ccc(-c3cc(C)no3)cc2)cc(OC)c1	0.7	0.1	60.8*	-1.4
Cn1c(N)c(S(=O)(=O)N2CCC(Cc3ccccc3)CC2)c(=O)n(C)c1=O	-1.8	-0.3	-7.4	-10.4
COc1ccc(C(=O)Nn2c(SCc3c(F)cccc3Cl)nc3ccccc3c2=O)cc1	2.3	-0.1	78.9*	-12.2
COc1ccc(OC)c(/C=C2\C(=O)ON=C2c2ccccc2)c1	0.1	0.2	-8.0	77.5*
O=C(c1ccccc1)c1ccc2nc(-c3ccc(NC(=O)c4ccccc4Cl)cc3)[nH]c2c1	-0.7	0.1	-28.6	-0.7
O=C(NNC(=S)NCc1ccccc1)c1cc2ccccc2o1	0.0	-0.1	-9.2	-4.4
COc1ccccc1NC(=O)CSc1cc(=O)n(C)c2ccccc12	-0.7	-0.4	-5.2	4.6
CCOc1cc([N+](=O)[O-])ccc1NC(=O)CC1Sc2ccccc2NC1=O (stereo unspecified)	-0.1	0.1	57.8*	3.8
Cc1ccc(C2(C(F)(F)F)N=C3Sc4ccccc4N3C(=O)N2)cc1 (stereo unspecified)	1.1	0.1	1.9	4.9
Nc1ncnc(N/N=C/c2ccc3ncccc3c2)c1[N+](=O)[O-]	-0.8	-0.1	85.6*	12.7
CCOc1ccc(C(Nc2cc(C)ccn2)c2ccc3cccnc3c2O)cc1C (stereo unspecified)	0.3	-0.3	85.6*	8.4
CCOc1ccc(-c2nc(CSCC(=O)O)c(C)o2)cc1	0.9	0.1	98.4*	-9.9
CCOc1cc(Br)cc(/C=N/NC(=O)c2cccnc2)c1O	0.3	-1.2	77.6*	52.8*
Cc1ccc(-n2ncc3c(NC4CCCC4)ncnc32)cc1	-1.0	0.2	37.2*	-7.7
C=C(C)Cn1c(SCC(=O)OCCCCC)nc2sc3c(c2c1=O)CC(C)(C)OC3	0.5	0.0	8.4	-3.7
N#C/C(=C\c1cc([N+](=O)[O-])ccc1Cl)c1nn(CCO)c(N)c1C#N	-0.1	-0.2	67.5*	9.5
Cc1ccc(NC(=O)C2(N(C)C(=O)Cc3nc(N)n[nH]3)CCCCC2)cc1	-1.8	-0.2	5.7	47.5
Cc1sc2ncnc(SCc3cc(=O)oc4cc(O)c(O)cc34)c2c1C	-1.5	-0.3	9.4	63.9*
CC(=O)Nc1ccc(S(=O)(=O)N2CCCC(c3nc(-c4ccc(C)cc4)no3)C2)cc1 (stereo unspecified)	0.4	0.0	19.1	5.5
COc1cc(C(=O)/C=C/Nc2ccccc2C)cc(OC)c1OC	2.2	-0.1	-28.7	1.4
O=C(O)c1cccc(S(=O)(=O)Nc2ccc(NC(=O)c3ccccc3)cc2)c1	-0.4	1.1	-8.0	13.5
CCNC(=O)NC(=O)CSc1n[nH]c(-c2cc(Cl)ccc2OC)n1	2.4	-0.1	6.8	-12.4
CCC(Sc1nc2ccccc2o1)C(=O)Nc1nccs1 (stereo unspecified)	-2.8	.	.	.
CC(=O)c1ccc(-c2ccc(N)c(C(=O)c3ccccc3)c2)cc1	-0.5	-0.3	58.3*	-4.7
CC(=O)c1c(C)[nH]c(C(=O)OCC(=O)Nc2ccc(Cl)cc2)c1C	1.8	0.1	11.8	-6.4
SMILES	GPR151 ag	FBW7 activator	TEAD-YAP block	MITF primary
c1c2c(cc3sc(N4CCOCC4)nc13)OCCO2	-5.6	-0.1	69.3*	15.4
Cc1c(C(=O)Nc2ccc(Oc3ccccc3)cc2)sc2ncn(CC(=O)Nc3ccc(C(C)C)cc3)c(=O)c12	-0.3	0.1	1.1	7.8
COc1cccc(C(=O)Nc2ccc(N3CCN(C(=O)C(C)C)CC3)cc2)c1	0.6	0.1	45.9*	-7.2
COC(=O)CNS(=O)(=O)Nc1ccc(-c2nc3ccc(C)cc3s2)cc1	-5.5	-0.1	67.4*	8.8
Cc1[nH]c2ccccc2c1C(=O)CCl	-1.5	2.3*	4.6	17.8
CCc1c(C(=O)c2ccccc2)oc2ccc3c(C)cc(=O)oc3c12	0.2	0.2	41.3*	-6.3
CC(=O)c1c(C)oc2ccc(NS(=O)(=O)c3c(C)cc(C)cc3C)cc12	2.5	0.1	37.0*	0.2
CCOc1ccc(/C(O)=C2/C(=O)C(=O)N(CCN(CC)CC)C2c2ccc(C(C)(C)C)cc2)c(C)c1 (stereo unspecified)	-0.4	-0.2	-4.6	0.1
COc1cc(C(=O)NCc2ccc(C(=O)NCC3CCCO3)cc2)cc(OC)c1OC (stereo unspecified)	0.3	-0.2	-8.4	-3.9
COc1ccc(CCNc2nc(-c3ccc(C(=O)N4CCN(C)CC4)cc3)nc3c2ncn3-c2ccccc2)cc1	-2.5	-0.1	41.3*	8.0
